Reference: ChEMBL document CHEMBL3988442, “University of Dundee, Small-Polar-MMV Screening Library” (2021)
For some assays here: Results with a measured potency or affinity are listed apart.

How the values were obtained:
Design in all cases: scale not given: direction of the effect not stated beside the values
[1] = biological target: Protein translocase subunit SecA (Escherichia coli (strain K12)) (UniProt P10408); assay: Assay to Identify E. coli SecA ATPase Inhibitors; assay type: functional; details: 30 µM
Sequence of Protein translocase subunit SecA (Escherichia coli (strain K12)) (P10408 whole entry): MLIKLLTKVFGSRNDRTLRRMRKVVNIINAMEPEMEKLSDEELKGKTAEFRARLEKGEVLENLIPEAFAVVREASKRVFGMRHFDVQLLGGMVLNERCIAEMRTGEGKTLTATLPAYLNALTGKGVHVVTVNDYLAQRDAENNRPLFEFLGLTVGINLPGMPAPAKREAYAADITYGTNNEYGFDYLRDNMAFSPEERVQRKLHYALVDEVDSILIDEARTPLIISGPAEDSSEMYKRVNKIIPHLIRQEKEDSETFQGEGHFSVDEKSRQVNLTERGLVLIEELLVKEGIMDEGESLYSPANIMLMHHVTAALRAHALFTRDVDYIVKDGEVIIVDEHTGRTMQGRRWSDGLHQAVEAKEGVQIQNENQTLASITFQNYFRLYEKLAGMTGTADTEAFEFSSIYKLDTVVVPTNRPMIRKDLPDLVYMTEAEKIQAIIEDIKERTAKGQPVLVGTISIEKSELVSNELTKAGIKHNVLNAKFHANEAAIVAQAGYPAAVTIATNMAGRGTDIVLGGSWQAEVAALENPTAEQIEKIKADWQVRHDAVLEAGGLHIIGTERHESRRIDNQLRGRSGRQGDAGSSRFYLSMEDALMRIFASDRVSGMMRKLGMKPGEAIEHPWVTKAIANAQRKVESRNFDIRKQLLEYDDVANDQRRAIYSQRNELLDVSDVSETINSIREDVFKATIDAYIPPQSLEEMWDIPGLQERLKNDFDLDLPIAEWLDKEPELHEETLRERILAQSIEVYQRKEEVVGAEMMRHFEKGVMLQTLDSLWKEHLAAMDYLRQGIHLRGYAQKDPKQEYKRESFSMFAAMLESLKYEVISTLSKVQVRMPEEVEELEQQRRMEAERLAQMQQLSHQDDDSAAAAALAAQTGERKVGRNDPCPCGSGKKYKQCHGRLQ

[2] = biological target: T1, Ubiquitin-activating enzyme e1, putative (Leishmania donovani (strain BPK282A1)) (UniProt E9BSI1); assay: Leishmania donovani Ubiquitin Activating Enzyme (LdE1); assay type: functional; details: 30 µM
T1 sequence (whole entry): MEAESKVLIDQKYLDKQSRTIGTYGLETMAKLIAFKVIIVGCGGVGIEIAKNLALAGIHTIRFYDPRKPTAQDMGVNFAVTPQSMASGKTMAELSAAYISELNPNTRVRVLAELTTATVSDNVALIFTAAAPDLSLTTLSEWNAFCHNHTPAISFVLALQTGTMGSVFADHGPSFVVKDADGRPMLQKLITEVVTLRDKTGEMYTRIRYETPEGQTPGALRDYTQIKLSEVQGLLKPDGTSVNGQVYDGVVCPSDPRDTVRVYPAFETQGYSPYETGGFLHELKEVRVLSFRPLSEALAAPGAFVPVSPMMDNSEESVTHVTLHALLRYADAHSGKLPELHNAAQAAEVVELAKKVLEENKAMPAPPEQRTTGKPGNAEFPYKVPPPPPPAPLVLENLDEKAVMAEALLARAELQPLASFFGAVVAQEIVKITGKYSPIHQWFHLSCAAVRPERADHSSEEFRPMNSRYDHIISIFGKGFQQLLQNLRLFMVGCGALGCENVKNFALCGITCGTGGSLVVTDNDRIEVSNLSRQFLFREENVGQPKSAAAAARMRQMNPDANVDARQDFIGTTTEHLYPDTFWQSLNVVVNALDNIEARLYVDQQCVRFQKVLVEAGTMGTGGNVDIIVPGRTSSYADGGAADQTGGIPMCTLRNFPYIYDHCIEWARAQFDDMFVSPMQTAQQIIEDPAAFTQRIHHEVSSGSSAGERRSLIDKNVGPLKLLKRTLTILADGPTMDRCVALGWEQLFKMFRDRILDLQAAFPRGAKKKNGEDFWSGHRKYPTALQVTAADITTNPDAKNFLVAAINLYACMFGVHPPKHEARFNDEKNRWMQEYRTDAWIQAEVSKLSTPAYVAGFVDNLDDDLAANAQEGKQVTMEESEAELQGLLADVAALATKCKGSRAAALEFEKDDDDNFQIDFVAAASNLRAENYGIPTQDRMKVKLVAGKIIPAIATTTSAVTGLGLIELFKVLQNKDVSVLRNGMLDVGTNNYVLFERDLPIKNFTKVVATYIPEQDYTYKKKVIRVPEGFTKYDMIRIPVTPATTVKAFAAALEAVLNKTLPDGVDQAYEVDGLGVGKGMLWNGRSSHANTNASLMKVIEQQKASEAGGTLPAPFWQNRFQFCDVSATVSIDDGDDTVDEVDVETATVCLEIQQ

[3] = biological target: AMP-activated protein kinase, AMPK (Homo sapiens) (UniProt P54646+O43741+P54619+Q9UGJ0+Q9Y478+Q13131+Q9UGI9); assay: AMP-dependent Kinase enzyme assay. An in vitro enzyme assay that detects ADP turnover that is directly proportional to AMPK activity. This uses naive AMPK that is activated during the assay with MK-8722; assay type: functional; details: 30 µM
[4] = biological target: Sialic acid-binding Ig-like lectin 9 (Homo sapiens) (UniProt Q9Y336); assay: Hs-Siglec9 ALPHAscreen SOP 20170721; details: 10 µM
Sequence of Sialic acid-binding Ig-like lectin 9 (Homo sapiens) (Q9Y336 whole entry): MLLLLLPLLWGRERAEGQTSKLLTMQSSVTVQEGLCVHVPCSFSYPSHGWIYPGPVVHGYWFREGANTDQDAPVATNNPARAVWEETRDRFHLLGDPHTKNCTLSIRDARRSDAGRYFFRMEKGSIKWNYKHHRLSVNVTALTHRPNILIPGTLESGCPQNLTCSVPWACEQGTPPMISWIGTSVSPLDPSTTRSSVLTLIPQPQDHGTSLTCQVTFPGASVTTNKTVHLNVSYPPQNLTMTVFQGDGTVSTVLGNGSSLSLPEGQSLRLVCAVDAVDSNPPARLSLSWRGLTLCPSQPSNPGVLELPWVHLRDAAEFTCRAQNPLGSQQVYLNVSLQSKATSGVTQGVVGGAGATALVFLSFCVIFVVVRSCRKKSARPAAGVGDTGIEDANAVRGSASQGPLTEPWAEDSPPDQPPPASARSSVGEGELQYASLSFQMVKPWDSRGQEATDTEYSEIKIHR

[5] = tested on: Trypanosoma cruzi; assay: Trypanosoma cruzi phosphomannomutase and mannose-1-phosphate guanylyltransferase assay; assay type: functional; details: 10 µM
[6] = biological target: T2, Arginase-2, mitochondrial (Homo sapiens) (UniProt P78540); assay: in vitro enzyme assay to detect the production of urea directly proportional to the activity of Arginase II; assay type: functional; details: 33.3 µM; further: in the data most compounds retested in dose-response had high values
T2 sequence (whole entry): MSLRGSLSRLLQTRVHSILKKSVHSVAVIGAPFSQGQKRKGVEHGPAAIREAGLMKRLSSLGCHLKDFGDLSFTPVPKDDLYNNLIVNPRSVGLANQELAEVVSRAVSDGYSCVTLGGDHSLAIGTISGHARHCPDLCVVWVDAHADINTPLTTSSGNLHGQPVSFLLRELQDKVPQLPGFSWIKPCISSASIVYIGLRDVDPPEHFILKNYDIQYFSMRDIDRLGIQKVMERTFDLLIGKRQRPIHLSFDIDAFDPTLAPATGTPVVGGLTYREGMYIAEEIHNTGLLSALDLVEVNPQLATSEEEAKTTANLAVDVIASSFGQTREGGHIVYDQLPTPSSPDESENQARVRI

[7] = biological target: T3, Proteasome subunit beta (Trypanosoma cruzi) (UniProt O96673); assay: Trypanosoma cruzi proteasome chymotrypsin-like activity (TcProtChymo) assay.; further: in the data most compounds retested in dose-response had high values; assay type: functional; details: 9.37 µM
T3 sequence (whole entry): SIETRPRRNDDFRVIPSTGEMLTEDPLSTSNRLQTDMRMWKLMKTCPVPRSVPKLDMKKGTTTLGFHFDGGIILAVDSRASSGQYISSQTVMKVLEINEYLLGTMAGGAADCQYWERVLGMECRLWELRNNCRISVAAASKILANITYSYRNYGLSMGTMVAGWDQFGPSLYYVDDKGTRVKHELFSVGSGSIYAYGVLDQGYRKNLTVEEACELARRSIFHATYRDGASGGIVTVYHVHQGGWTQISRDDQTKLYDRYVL

[8] = species: Homo sapiens; assay: To identify inhibition of the IFN signalling (Jak-Stat) pathway via expression of an eGFP reporter gene under the control of an IFN-stimulated response element (ISRE) containing MxA promoter.; assay type: functional; details: 30 µM
[9] = biological target: T4, Tyrosyl-tRNA synthetase, putative (Trypanosoma cruzi (strain CL Brener)) (UniProt Q4DSP6); assay: Trypanosoma cruzi tyrosyl tRNA synthetase (TcYRS) _High Tyrosine SOP; assay type: functional; details: 30 µM; further: in the data most compounds retested in dose-response had high values
T4 sequence (whole entry): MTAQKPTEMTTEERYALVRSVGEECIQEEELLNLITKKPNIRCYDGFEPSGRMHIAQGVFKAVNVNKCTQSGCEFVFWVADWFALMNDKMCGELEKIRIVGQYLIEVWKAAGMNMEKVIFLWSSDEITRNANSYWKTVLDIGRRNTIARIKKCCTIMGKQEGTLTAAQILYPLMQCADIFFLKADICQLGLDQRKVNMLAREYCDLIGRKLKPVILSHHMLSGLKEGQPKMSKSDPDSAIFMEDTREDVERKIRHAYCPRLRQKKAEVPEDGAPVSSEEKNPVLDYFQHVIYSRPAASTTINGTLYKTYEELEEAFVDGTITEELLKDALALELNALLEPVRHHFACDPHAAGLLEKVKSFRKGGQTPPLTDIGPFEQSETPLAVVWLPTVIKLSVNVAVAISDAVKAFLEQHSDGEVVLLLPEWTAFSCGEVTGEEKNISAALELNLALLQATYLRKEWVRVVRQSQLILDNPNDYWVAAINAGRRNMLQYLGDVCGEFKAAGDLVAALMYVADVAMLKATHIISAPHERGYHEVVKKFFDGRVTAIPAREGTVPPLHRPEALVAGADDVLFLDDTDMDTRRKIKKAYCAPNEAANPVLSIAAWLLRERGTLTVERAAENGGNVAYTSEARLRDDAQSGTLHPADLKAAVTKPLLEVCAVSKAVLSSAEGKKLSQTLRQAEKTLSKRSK

[10] = biological target: T4, Tyrosyl-tRNA synthetase, putative (Trypanosoma cruzi (strain CL Brener)); assay: Trypanosoma cruzi tyrosyl tRNA synthetase (TcYRS) SOP; assay type: functional; details: 30 µM
[11] = biological target: Chromo domain-containing protein 1 (Saccharomyces cerevisiae (strain ATCC 204508 / S288c) (Baker's yeast)) (UniProt P32657); assay: ScCHD-1 Enzyme Inhibition Assay; assay type: functional; details: 30 µM; further: in the data most compounds retested in dose-response had high values
Sequence of Chromo domain-containing protein 1 (Saccharomyces cerevisiae (strain ATCC 204508 / S288c) (Baker's yeast)) (P32657 whole entry, the tested form may be a part): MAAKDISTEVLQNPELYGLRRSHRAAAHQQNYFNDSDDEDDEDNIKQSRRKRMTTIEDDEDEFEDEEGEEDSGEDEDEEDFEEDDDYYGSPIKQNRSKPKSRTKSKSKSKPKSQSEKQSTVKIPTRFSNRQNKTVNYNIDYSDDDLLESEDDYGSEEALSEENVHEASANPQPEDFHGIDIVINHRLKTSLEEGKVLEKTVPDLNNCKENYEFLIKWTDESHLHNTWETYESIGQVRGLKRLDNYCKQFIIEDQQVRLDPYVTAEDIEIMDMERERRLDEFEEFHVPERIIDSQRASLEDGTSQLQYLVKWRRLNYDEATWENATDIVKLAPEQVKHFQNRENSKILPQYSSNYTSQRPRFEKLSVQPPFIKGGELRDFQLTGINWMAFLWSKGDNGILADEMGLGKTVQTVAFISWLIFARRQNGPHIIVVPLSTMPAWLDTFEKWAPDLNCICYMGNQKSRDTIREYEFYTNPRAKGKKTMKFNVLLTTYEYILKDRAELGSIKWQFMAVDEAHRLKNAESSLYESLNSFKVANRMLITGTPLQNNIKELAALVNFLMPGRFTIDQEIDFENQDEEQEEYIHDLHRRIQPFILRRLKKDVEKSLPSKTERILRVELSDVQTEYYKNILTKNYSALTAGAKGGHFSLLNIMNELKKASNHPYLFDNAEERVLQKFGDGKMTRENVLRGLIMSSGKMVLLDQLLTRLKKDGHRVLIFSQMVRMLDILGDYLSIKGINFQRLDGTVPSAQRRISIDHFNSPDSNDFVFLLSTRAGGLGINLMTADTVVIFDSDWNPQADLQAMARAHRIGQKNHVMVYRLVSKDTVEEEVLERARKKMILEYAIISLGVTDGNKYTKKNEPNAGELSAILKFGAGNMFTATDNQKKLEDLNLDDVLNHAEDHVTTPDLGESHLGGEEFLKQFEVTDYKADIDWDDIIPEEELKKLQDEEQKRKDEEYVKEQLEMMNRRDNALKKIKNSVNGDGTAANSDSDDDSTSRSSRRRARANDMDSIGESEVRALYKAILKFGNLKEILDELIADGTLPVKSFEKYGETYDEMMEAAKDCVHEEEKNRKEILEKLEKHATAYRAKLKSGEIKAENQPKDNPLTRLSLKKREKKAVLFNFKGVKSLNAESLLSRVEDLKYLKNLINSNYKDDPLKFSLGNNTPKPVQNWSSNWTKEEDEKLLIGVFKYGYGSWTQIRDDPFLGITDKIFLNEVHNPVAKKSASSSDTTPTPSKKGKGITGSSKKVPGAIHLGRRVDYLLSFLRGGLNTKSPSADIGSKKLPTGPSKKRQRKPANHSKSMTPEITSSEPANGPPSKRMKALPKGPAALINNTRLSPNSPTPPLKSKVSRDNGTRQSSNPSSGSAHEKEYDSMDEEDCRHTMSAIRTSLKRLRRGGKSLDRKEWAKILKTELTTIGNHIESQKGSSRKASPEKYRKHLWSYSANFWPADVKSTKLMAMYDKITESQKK

| SMILES | Percent Effect [1] [%] | Percent Effect [2] [%] | Percent Effect [3] [%] | Percent Effect [4] [%] | Percent Effect [5] [%] | Percent Effect [6] [%] | Percent Effect [7] [%] | Percent Effect [8] [%] | Percent Effect [9] [%] | Percent Effect [10] [%] | Percent Effect [11] [%] |
| --- | --- | --- | --- | --- | --- | --- | --- | --- | --- | --- | --- |
| COc1ccccc1CC(=O)N1CCC(NCc2cc[nH]c2)CC1 | -0.99 | 18.9 | -7.09 | -3.31 | 4.92 | 5.36 | 16.3 | 5.88 | 11.9 | 23.2 | -7.56 |
| COc1cccc(COCC(=O)N2CCCC(n3ccnc3)C2)c1 (configuration not stated) | -4.67 | 18.9 | 21.3 | -4.82 | -6.13 | 0.802 | 3.06 | 10.7 | 6.4 | 11.1 | -5.14 |
| O=C(c1ccc(O)c(Cl)c1)N1CCC(c2n[nH]c(C3CC3)n2)CC1 | -6.1 | 3.8 | -0.285 | -6.96 | -5.44 | -1.5 | 9.61 | 8.98 | 1.04 | 0 | -0.322 |
| c1ccc(OCC2CC3(CCN(c4ncccn4)CC3)CO2)nc1 (configuration not stated) | -0.807 | 1.33 | 3.04 | -2.52 | -1.57 | -5.46 | 10.9 | 14 | 0 | -2.56 | -5.94 |
| CCc1nc(CN(C(C)=O)C2CCN(CCc3cnn(C)c3)C2)no1 (configuration not stated) | -2.36 | 27.9 | -1.95 | -9.07 | -0.85 | 3.04 | 0.901 | 22.4 | -19.2 | 16.5 | -7.18 |
| Cc1n[nH]c(C)c1NC(=O)CN1CCc2c(nc(C3CC3)n2C)C1 | -1.39 | 20.8 | -6.42 | -4.94 | -9.36 | 0 | 10.6 | 37.3 | 3.88 | 2.44 | -7.54 |
| O=C(CN1CCCCC1Cn1cncn1)NCCC1=CCCCC1 (configuration not stated) | -9.27 | 7.59 | -1.31 | 4.8 | -2.55 | -0.76 | -4.5 | 30.9 | 2.46 | -3.8 | -6.11 |
| CCOc1ccc(CC(CNC(=O)c2occc2C)C(N)=O)cc1 (configuration not stated) | -5.57 | 10.4 | -18.6 | -5.56 | -3.23 | 1.47 | 3.64 | 9.64 | 7.62 | 11.8 | -12.3 |
| Cc1ncc(CN2Cc3ccccc3O[C@]3(CC[C@H](CO)CC3)C2)cn1 | -1.38 | 6.76 | 8.93 | 6.44 | -2.57 | 0.696 | 0.78 | 8.08 | 3.23 | 9.09 | -4.96 |
| CN(C)C(=O)CN1CCC2(CCN(Cc3nccs3)CC2)C1=O | -0.585 | 10.7 | 0.545 | -5.07 | -9.46 | -60.4 | 12.5 | 13.1 | -12.5 | 5 | -7.73 |
| CCc1nc(CC(=O)N2CCOCC2c2ncon2)cs1 (configuration not stated) | -0.574 | -2.7 | -3.99 | -2.13 | -3.99 | 1.29 | 5.75 | -8.37 | 0 | -1.22 | 2.33 |
| CCc1nc(CN(C)CC(c2cccs2)N2CCOCC2)no1 (configuration not stated) | -2.58 | 27 | -3.84 | -3.75 | 1.76 | -2.4 | 10.6 | 13.9 | 6.93 | 23.2 | -7.57 |
| O=C1CC(N(C(=O)c2ccc3[nH]c4c(c3c2)CCCC4)C2CC2)C(=O)N1 (configuration not stated) | -1.37 | 27.9 | -6.86 | -8.64 | 6.33 | -3.8 | 19.7 | -7.55 | 7.39 | 24.1 | -8.05 |
| COCCC(=O)N1CCc2cc(Cl)cc(Cl)c2C1 | -3.86 | -44.2 | 0.226 | 19.2 | 1.87 | 0 | 14 | -16.1 | -3.23 | -1.24 | 126 |
| Cn1c(C2CC2)nc2c1CCN(CCOc1ccc(C#N)cc1)C2 | -3.25 | -15.6 | 4.37 | 6.69 | 2.43 | -1.07 | 4.22 | -24.9 | 6.8 | 2.44 | -8.18 |
| COc1cccc2c1OCC(NC(=O)NCc1cccs1)C2 (configuration not stated) | -7.48 | 15.8 | 0.286 | 9.16 | 0.876 | -2.37 | 9.11 | 5.73 | 4.25 | 13 | -6.35 |
| COc1ccc(CN2C[C@H]3CC[C@](O)(c4ccc(C)cn4)[C@H]3C2)c(F)c1 | -5 | 6.76 | 15.2 | 2.69 | -2.77 | -1.16 | -1.56 | 13.7 | 5.38 | 6.49 | -8.01 |
| O=C(c1cccn1Cc1cccs1)N1CCN(C2CC2)CC1 | -4.51 | 0 | 3.71 | 11 | 8.05 | 0 | 11.3 | -0.305 | 6.8 | 14.6 | -8.6 |
| Cc1cnn(CC2CCCN2C(=O)CCCc2nc(C)no2)c1 (configuration not stated) | -1.89 | 13.2 | 1.65 | -10.6 | -3.21 | -3.55 | 4.89 | 27.9 | 1.06 | 10.4 | -6.12 |
| COc1ccc(F)cc1C(C(=O)O)N1CCSCC1 (configuration not stated) | -2.63 | 8.11 | -2.63 | 20.8 | 1.66 | 18.6 | 6.95 | -10 | 8.6 | 18.5 | -1.27 |
| O=c1[nH]c2nc(N3CCSCC3)ncc2c(=O)n1-c1cccc(F)c1 | -3.04 | 7.89 | 7.15 | -1.69 | -1.46 | 5.92 | 15.4 | 9.74 | 3.19 | 10.4 | -0.88 |
| O=S1(=O)COCCN1Cc1cccc(Cl)c1 | -1.74 | 5.41 | -2.78 | 6.98 | 7.92 | -1.91 | 13.4 | 17.7 | 8.99 | 12.2 | -2.28 |
